Hits are enriched below; roughly 1.2% of the tested compounds scored in any of these assays.
Casp6 inh = blocks human caspase-6 cleavage activity; 0.53% of 350,000 active; AID 686996; purified caspase-6, Z-VEID-R110 cleavage fluorescence; inhibition, % at 12.5 µM;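 active = mean inhibition across replicates at least about 35%, with every replicate also reaching that limit, limit read from the data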
MLL AF4-AF9 inh = blocks AF4 peptide binding to human AF9 | P42568 | AlphaScreen, biotin-AF4 peptide binding to FLAG-AF9 | AID 651704 | 0.47% of 350,000 active | inhibition, % at 10 µM;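 active = every replicate reaching a set inhibition limit, whatever the replicate mean, cut at about 25% in these data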
RAD52 anneal inh = blocks human RAD52 DNA annealing; inhibition, % at 18.7 µM; 0.46% of 360,000 active; recombinant RAD52 DNA annealing, FRET fluorescence; AID 651710; P43351;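 active = every replicate showing at least 50% inhibition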
RAD54 branch = inhibitors of human RAD54 branch migration | RAD54 Holliday junction branch migration, FAM/BHQ fluorescence | inhibition, % at 10.4 µM | 0.14% of 360,000 active | Q92698 | AID 602329;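 active = mean normalized replicate activity at least 40 and at least half of replicates scoring 40 or more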;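 also: inhibitors cause a drop in the FAM fluorescence signal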
Target sequence (Q92698 whole entry, looked up): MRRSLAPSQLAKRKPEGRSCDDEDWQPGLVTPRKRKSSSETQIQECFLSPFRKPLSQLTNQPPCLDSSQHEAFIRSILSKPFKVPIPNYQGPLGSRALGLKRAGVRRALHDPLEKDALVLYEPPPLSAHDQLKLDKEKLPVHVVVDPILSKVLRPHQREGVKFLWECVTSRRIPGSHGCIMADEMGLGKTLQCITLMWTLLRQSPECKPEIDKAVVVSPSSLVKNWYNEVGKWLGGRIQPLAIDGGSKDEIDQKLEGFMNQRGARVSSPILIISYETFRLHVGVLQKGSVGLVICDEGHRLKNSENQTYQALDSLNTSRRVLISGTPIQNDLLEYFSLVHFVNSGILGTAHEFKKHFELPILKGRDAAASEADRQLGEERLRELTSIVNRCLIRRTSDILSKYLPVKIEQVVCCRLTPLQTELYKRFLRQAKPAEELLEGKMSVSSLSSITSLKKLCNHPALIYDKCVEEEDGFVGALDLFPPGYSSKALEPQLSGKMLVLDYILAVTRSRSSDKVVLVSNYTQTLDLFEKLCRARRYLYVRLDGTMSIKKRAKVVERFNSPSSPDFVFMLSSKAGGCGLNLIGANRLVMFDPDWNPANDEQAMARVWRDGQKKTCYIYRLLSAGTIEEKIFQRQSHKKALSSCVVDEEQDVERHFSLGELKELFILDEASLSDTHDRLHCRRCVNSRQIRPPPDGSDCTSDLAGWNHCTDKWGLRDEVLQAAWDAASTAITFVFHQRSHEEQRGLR
N-glyco inh = N-linked glycosylation inhibition; 0.23% of 360,000 active; D54 ERlucT glycosylation luciferase reporter, 24 h; percent of 100 nM tunicamycin response; AID 588692; reporter increase, % at 12.5 µM;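 active = mean luciferase reporter signal, scaled so untreated is 0 and the glycosylation-blocking control 100, at or above a set limit in every replicate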;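 also: luciferase carries N-glycosylation sites so blocking glycosylation raises the light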
Large screens that a line does not name were inactive.

CCOC(=O)c1c(NC(=O)c2ccccc2N(C)S(=O)(=O)c2ccccc2)sc2c1CCCC2	none
COc1ccc(-c2cc(C)no2)cc1S(=O)(=O)NCCc1ccco1	MLL AF4-AF9 inh 25.8
CN=c1scc(-c2ccccc2F)n1/N=C/c1ccc(O)c(O)c1O	MLL AF4-AF9 inh inconclusive
Nc1c(N(CCC2=CCCCC2)C(=O)COc2ccc(F)cc2Cl)c(=O)[nH]c(=O)n1Cc1ccccc1	N-glyco inh 55.6
CN1CCN(C2Cc3ccccc3Sc3cc(C(F)(F)F)ccc32)CC1 (centres undefined)	MLL AF4-AF9 inh 26.2 (no result: RAD54 branch, N-glyco inh)
N#Cc1cccc(-c2ccc(C3[C@H]4CNC[C@@H]3N4S(=O)(=O)c3ccccc3F)cc2)c1 (some centres undefined)	none (no result: RAD54 branch, N-glyco inh)
Cc1cc(C)nc(/N=C(\N)Nc2ccc(CC(=O)OC(C)C)cc2)n1	N-glyco inh 48.4
CC(=O)N(C)C[C@@H]1Oc2cc(C#Cc3ccccc3)ccc2S(=O)(=O)N([C@H](C)CO)C[C@@H]1C	none (no result: N-glyco inh)
O=C(O)CCNC(=O)c1ccccc1	none
COc1ccc2c(c1)OC[C@H]1[C@@H]2N2C(=O)[C@@H](C)NC(=O)[C@@]2(C)[C@H]1c1ccccc1	none
COc1cc(-c2nc(-c3ccccc3)c(-c3cccs3)[nH]2)cc(OC)c1OC	N-glyco inh 56.6 (no result: Casp6 inh, MLL AF4-AF9 inh, RAD52 anneal inh)
O=C1Cc2ccccc2C(=O)N1c1ccc(F)cc1Cl	Casp6 inh 44
CN(c1ccc(OCC(=O)Nc2cc(Cl)ccc2C(=O)O)cc1)S(=O)(=O)c1ccc(F)cc1	Casp6 inh 36.3
N#Cc1c(NCCN)nc(-c2ccco2)c2c1CCCC2	N-glyco inh 32.9 (no result: Casp6 inh, MLL AF4-AF9 inh, RAD52 anneal inh, RAD54 branch)
COc1ccc(Nc2nc(N3CCCC3)nc3ccccc23)c(OC)c1	RAD54 branch 99.5, N-glyco inh 99.3 (no result: Casp6 inh, MLL AF4-AF9 inh, RAD52 anneal inh)
CO[C@@H]1CN(C)C(=O)c2cc(NS(C)(=O)=O)ccc2OC[C@H](C)N(C(=O)CN(C)C)C[C@@H]1C	none (no result: N-glyco inh)
O=C(NCc1ccccc1Br)c1cccc2c1C(=O)c1ccc(-c3ccc(OC(F)(F)F)cc3)cc1S2(=O)=O	N-glyco inh 156.2 (no result: Casp6 inh, MLL AF4-AF9 inh, RAD52 anneal inh)
CO[C@H]1CN(C)C(=O)c2cc(NC(=O)C3CC3)ccc2OC[C@H](C)N(CC2CC2)C[C@@H]1C	none (no result: N-glyco inh)
CCOC(=O)C1=C(C)Nc2ccccc2N/C1=N\S(=O)(=O)c1ccc(Cl)cc1	none
O=C(/C=C/c1ccccc1)c1ccc(NC2=NCCCS2)cc1	none
COc1ccc2c3c([nH]c2c1)[C@@H](CO)N(C(=O)Nc1ccc(F)cc1)CC31CN(Cc2ccccc2OC)C1	MLL AF4-AF9 inh 50.5 (no result: Casp6 inh, RAD52 anneal inh, RAD54 branch, N-glyco inh)
CCOC(=O)CSc1nc2c(sc(=S)n2-c2ccc(OCC)cc2)c(=O)[nH]1	none
COc1cc(NC(=O)c2ccccc2OCc2ccccc2)cc(OC)c1OC	N-glyco inh 27.8
O=C(NCCC1=CCCCC1)C1CCC(CNc2nc(=S)[nH]c3ccccc23)CC1 (centres undefined)	N-glyco inh 58.4
CCN1CCN(C(=O)CCCn2c(C)c3cnn(-c4ccccc4)c(=O)c3c2C)CC1	none
COc1ccc2c3c([nH]c2c1)[C@H](CO)N(CC1CC1)CC31CN(C(=O)C2CCOCC2)C1	none (no result: RAD54 branch, N-glyco inh)
C[C@H]1CN([C@@H](C)CO)C(=O)Cc2cc(NS(=O)(=O)c3ccc(Cl)cc3)ccc2O[C@H]1CN(C)Cc1ccc(C(=O)Nc2ccccc2N)cc1	none (no result: RAD54 branch, N-glyco inh)
C[C@H](CO)N1C[C@H](C)[C@H](CN(C)S(=O)(=O)c2cccs2)OCCCC[C@H](C)Oc2ccc(NC(=O)Cc3ccccc3)cc2C1=O	none (no result: Casp6 inh, MLL AF4-AF9 inh, RAD52 anneal inh, N-glyco inh)
COCC(=O)N(C)C[C@H]1Oc2cc(C#CCN(C)C)ccc2S(=O)(=O)N([C@H](C)CO)C[C@@H]1C	none (no result: N-glyco inh)
COC1=CC(=O)c2nc(Cl)ccc2C1=O	Casp6 inh 99.7 (no result: RAD54 branch)
CCCC(=O)N1CCC2(CC1)CN(C(=O)CC)[C@@H](CO)c1c2c2ccc(OC)cc2n1C	none (no result: RAD54 branch, N-glyco inh)
CCCCN1Cc2c(nc3cc(-c4ccco4)[nH]n3c2=O)C1=O	Casp6 inh 44.2
O=C(CSc1nc2nc(-c3cccs3)cc(C(F)(F)F)c2c(=O)[nH]1)C(F)(F)F	N-glyco inh 36.6
CC1C/C=C/C=C/C=C/C=C/C(O[C@@H]2O[C@H](C)[C@@H](O)[C@H](N)[C@@H]2O)CC2OC(O)(CC(O)CC3OC3/C=C/C(=O)O1)CC(O)C2C(=O)O (some centres undefined)	Casp6 inh 44.6 (no result: RAD54 branch, N-glyco inh)
O=C1/C(=C/C=C/c2ccco2)SC(=S)N1NS(=O)(=O)c1ccccc1	Casp6 inh 78.9
COc1ccc2c3c([nH]c2c1)[C@H](CO)N(C(=O)NC(C)C)CC31CN(Cc2ccccc2)C1	MLL AF4-AF9 inh 25.9 (no result: RAD54 branch, N-glyco inh)
C[C@@H]1CCCCO[C@@H](CN(C)S(=O)(=O)c2ccc(F)cc2)[C@H](C)CN([C@H](C)CO)C(=O)c2cc(NC(=O)Nc3ccc4c(c3)OCO4)ccc2O1	none (no result: N-glyco inh)
COc1ccc(CN(C)C[C@H]2OCCCC[C@@H](C)Oc3ccc(NS(=O)(=O)c4ccc(Cl)cc4)cc3C(=O)N([C@@H](C)CO)C[C@@H]2C)cc1	RAD52 anneal inh 51 (no result: N-glyco inh)
CN(C)Cc1cc(C(C)(C)c2cc(CN(C)C)c(O)c(CN(C)C)c2)cc(CN(C)C)c1O	RAD54 branch 101.8 (no result: Casp6 inh, MLL AF4-AF9 inh, RAD52 anneal inh)
CCOc1ccc(N2C(=O)CSC23CCCCC3)cc1	none (no result: Casp6 inh, MLL AF4-AF9 inh, RAD52 anneal inh)
CNC(=O)c1cccc(NC(=O)c2ccccc2OCc2ccccc2)c1	N-glyco inh 27.1
CCC(=O)Nc1ccc2c(c1)OC[C@H](C)N(C(C)=O)C[C@@H](C)[C@@H](OC)CN(C)C2=O	none (no result: N-glyco inh)
CC(C)NC(=O)N(C)C[C@@H]1Oc2c(NC(=O)c3ccncc3)cccc2C(=O)N([C@H](C)CO)C[C@H]1C	none (no result: N-glyco inh)
Cc1noc(C)c1NC(=O)Nc1ccc2c(c1)CC(=O)N([C@H](C)CO)C[C@H](C)[C@H](CN(C)S(C)(=O)=O)O2	none (no result: Casp6 inh, MLL AF4-AF9 inh, RAD52 anneal inh, N-glyco inh)
Cn1c(=O)[nH]c(=O)c2c1nc(N/N=C/c1cccnc1)n2Cc1ccc(Cl)cc1	N-glyco inh 53.2
CC(=O)c1cccc(-c2ccnc3c2CC(C(=O)NCc2cccs2)O3)c1 (centres undefined)	N-glyco inh 34.5
COc1ccc2c(c1)[C@H]1[C@H](CO2)[C@H](c2ccccc2)[C@]2(C)C(=O)Nc3ccccc3C(=O)N12	N-glyco inh 66.6
Cc1[nH]nc2c1C(c1ccc(-c3ccc(Cl)cc3)o1)C(C#N)=C(N)O2 (centres undefined)	N-glyco inh 28.8 (no result: Casp6 inh, MLL AF4-AF9 inh, RAD52 anneal inh, RAD54 branch)
CC1(C)CCN2CCC(C)(C)c3c(O)ccc1c32	MLL AF4-AF9 inh 25.7
CN(C)c1ccc2c(c1)[C@H]1C[C@H](CC(=O)NCCN3CCCCC3)O[C@H](CO)[C@H]1O2	RAD52 anneal inh 55.8 (no result: N-glyco inh)
CN(C)c1ccc(C=c2c3ccccc3n3c2cc(-c2ccc(Cl)cc2)[n+]3C)cc1	MLL AF4-AF9 inh 57.7, N-glyco inh inconclusive (no result: RAD54 branch)
C[C@@H]1CN([C@H](C)CO)C(=O)c2cc(NC(=O)CCCCCC(=O)Nc3ccccc3N)ccc2O[C@H]1CN(C)C(=O)Nc1ccc2c(c1)OCO2	none (no result: RAD54 branch, N-glyco inh)
CCC(C)(C)NC(=O)CN(C(=O)CNS(=O)(=O)c1ccc(F)cc1)c1ccc2c(c1)OCCO2	Casp6 inh 47.4
C[C@@H]1CCCCO[C@@H](CN(C)Cc2ccc(C(F)(F)F)cc2)[C@H](C)CN([C@@H](C)CO)C(=O)c2cc(N(C)C)ccc2O1	MLL AF4-AF9 inh 32.3 (no result: N-glyco inh)
COc1ccc(CN(C)C[C@H]2OCCCC[C@H](C)Oc3ccc(NS(=O)(=O)c4ccc(Cl)cc4)cc3C(=O)N([C@H](C)CO)C[C@H]2C)cc1	none (no result: N-glyco inh)

Bioassay records (PubChem)
